Holding throughout (assay): DAPPL (digital affinity profiling via proximity ligation, sequencing); 10 mM Tris-HCl pH 7.5, 50 mM NaCl, 1 mM DTT, 4% glycerol, room temperature, 30 min; GST-TFs on glutathione beads, 16-mer random dsDNA library, 0.1% formaldehyde crosslink after washing; high values mean tight binding
Holding throughout (conditions): protein: recombinant; tags: N-terminal GST; dsDNA, one strand shown

One test concerns the target T1, ERF (Homo sapiens, UniProt P50548 1-548).
T1 sequence: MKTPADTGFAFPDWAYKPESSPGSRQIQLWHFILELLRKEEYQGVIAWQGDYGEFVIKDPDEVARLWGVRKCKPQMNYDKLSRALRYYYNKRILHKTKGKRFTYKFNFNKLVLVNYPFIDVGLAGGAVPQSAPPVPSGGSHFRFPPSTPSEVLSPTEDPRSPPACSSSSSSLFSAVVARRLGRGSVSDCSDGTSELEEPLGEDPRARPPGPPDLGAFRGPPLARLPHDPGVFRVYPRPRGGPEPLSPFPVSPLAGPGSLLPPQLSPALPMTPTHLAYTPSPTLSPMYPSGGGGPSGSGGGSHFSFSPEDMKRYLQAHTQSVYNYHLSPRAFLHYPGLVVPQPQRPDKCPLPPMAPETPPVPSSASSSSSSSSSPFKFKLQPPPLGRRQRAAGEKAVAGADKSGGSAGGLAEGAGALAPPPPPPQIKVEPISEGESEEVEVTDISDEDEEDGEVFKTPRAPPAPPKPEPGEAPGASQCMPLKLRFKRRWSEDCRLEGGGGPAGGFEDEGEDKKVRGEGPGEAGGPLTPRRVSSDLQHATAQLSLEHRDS
In short, it runs like this:
(§1)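 A tag-only sample was pooled with DNA-barcoded human transcription factors that had been expressed in yeast as GST fusions and captured on glutathione beads. The pools were incubated for 30 min at room temperature with 200 nmole of a random double-stranded 16-mer DNA library in Tris/NaCl/DTT/glycerol buffer, then washed, crosslinked with 0.1% formaldehyde, proximity-ligated (BsaI/T4 ligase, 1 h, 37 °C), PCR-amplified and sequenced on an Illumina NextSeq500. Binding signal is each hexamer's read frequency for a factor divided by its frequency for the tag-only sample.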

The next test concerns the target T2, ETV3L (Homo sapiens, UniProt Q6ZN32 1-361).
T2 sequence: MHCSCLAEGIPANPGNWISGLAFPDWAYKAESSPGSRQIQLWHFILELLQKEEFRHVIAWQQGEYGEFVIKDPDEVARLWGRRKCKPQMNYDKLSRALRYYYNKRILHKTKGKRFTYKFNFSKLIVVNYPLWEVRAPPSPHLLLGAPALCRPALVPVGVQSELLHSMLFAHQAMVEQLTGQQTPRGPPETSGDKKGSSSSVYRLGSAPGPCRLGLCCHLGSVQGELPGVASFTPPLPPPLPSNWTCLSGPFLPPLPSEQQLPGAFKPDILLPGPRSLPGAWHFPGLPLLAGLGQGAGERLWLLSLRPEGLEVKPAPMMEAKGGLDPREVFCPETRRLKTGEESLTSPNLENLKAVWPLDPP
In short, it runs like this: as §1

In the next test the target is T3, ETS2 (Homo sapiens, UniProt P15036 1-469).
T3 sequence: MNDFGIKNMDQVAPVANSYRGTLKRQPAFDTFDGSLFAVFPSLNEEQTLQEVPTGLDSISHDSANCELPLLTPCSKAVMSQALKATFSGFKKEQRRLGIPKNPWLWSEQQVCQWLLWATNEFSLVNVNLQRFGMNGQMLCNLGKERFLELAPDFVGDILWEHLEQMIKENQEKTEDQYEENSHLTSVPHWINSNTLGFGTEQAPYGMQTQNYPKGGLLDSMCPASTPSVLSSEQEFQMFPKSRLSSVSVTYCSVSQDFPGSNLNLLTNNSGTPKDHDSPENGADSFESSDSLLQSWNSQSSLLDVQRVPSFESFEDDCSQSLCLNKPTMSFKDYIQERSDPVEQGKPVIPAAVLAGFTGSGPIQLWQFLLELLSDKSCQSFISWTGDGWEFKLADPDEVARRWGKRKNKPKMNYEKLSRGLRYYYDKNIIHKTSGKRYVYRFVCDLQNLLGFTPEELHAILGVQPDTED
In outline:
as §1

A further test concerns the target T4, SPDEF (Homo sapiens, UniProt O95238 1-335).
T4 sequence: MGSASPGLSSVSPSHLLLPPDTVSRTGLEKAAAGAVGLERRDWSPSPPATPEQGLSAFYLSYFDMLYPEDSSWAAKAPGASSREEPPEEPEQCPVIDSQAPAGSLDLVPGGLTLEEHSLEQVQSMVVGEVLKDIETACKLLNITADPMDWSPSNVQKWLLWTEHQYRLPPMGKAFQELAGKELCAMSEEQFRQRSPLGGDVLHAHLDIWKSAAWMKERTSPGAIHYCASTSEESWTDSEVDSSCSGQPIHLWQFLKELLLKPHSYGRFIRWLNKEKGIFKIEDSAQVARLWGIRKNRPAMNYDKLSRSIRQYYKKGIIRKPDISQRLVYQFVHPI
In outline: as §1

A further test has as its target T5, ETV7 (Homo sapiens, UniProt Q9Y603 1-341).
T5 sequence: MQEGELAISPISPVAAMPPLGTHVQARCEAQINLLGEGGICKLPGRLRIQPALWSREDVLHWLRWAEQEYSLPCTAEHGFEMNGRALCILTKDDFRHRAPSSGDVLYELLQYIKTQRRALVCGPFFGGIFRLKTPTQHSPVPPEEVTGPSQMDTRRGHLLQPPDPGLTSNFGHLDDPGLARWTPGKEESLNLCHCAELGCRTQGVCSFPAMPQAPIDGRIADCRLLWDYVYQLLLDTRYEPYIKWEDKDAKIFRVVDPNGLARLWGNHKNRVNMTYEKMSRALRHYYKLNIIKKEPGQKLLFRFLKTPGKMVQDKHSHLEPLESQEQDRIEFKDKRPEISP
In short, it runs like this: as §1

A further test addresses T6, ELF5 (Homo sapiens, UniProt Q9UKW6-2 1-255).
T6 sequence: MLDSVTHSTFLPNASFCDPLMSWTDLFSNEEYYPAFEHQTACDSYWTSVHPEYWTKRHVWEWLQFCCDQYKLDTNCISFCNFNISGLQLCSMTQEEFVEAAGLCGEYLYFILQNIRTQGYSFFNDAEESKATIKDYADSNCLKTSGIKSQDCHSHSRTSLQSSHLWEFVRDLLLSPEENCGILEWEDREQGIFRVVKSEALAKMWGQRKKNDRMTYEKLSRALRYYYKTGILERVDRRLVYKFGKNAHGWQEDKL
In outline: as §1

In the next test the target is T7, ETV3 (Homo sapiens, UniProt P41162-2 1-143).
T7 sequence: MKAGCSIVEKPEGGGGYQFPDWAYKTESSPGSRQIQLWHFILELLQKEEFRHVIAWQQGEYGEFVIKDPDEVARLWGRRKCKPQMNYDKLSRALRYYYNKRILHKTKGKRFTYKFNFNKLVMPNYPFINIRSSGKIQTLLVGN
In outline: as §1

The next test has as its target ETV6 (Homo sapiens, UniProt P41212 1-452). In outline: as §1

ETV6, sequence (P41212 whole entry): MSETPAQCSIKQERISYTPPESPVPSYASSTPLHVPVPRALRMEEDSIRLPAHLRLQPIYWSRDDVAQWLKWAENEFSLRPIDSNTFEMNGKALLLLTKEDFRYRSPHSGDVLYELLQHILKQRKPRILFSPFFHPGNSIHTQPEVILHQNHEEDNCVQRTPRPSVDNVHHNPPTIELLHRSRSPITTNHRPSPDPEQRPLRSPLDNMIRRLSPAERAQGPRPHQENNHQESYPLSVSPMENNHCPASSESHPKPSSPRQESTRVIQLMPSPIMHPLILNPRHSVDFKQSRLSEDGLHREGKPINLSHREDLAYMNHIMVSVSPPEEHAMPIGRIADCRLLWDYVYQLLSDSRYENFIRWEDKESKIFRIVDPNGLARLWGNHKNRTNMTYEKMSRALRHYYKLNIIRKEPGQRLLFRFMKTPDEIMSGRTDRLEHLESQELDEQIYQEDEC

In the case of GAAATT, the binding signal in the test with ERF was 1.36 fold enrichment (6-mer frequency, TF over GST control); with ETV3L it was 1.34 fold enrichment (6-mer frequency, TF over GST control); in the test with ETS2, 1.35 fold enrichment (6-mer frequency, TF over GST control); with SPDEF, 1.25 fold enrichment (6-mer frequency, TF over GST control); with ETV7, 1.2 fold enrichment (6-mer frequency, TF over GST control); with ELF5, 1.51 fold enrichment (6-mer frequency, TF over GST control). The binding signal is 1.32 fold enrichment (6-mer frequency, TF over GST control) with ETV3 and 1.41 fold enrichment (6-mer frequency, TF over GST control) in the test with ETV6.
On to CGGTTC, for which the binding signal was 1.21 fold enrichment (6-mer frequency, TF over GST control) in the test with ERF; 1.17 fold enrichment (6-mer frequency, TF over GST control) in the test with ETV3L; 1.21 fold enrichment (6-mer frequency, TF over GST control) with ETS2; 1.63 fold enrichment (6-mer frequency, TF over GST control) with SPDEF; 1.17 fold enrichment (6-mer frequency, TF over GST control) with ETV7; 1.33 fold enrichment (6-mer frequency, TF over GST control) with ELF5. Moreover, the binding signal with ETV3 is 1.3 fold enrichment (6-mer frequency, TF over GST control); with ETV6, 1.4 fold enrichment (6-mer frequency, TF over GST control).
Turning to GCCTTT, the binding signal with ERF was 1.29 fold enrichment (6-mer frequency, TF over GST control); with ETV3L, 1.27 fold enrichment (6-mer frequency, TF over GST control); with ETS2, 1.14 fold enrichment (6-mer frequency, TF over GST control); in the test with SPDEF, 1.15 fold enrichment (6-mer frequency, TF over GST control); with ETV7 it was 1.18 fold enrichment (6-mer frequency, TF over GST control); with ELF5, 1.3 fold enrichment (6-mer frequency, TF over GST control). In addition, the binding signal is 1.33 fold enrichment (6-mer frequency, TF over GST control) in the test with ETV3 and 1.38 fold enrichment (6-mer frequency, TF over GST control) in the test with ETV6.
Turning to AAATAG, the binding signal is 1.11 fold enrichment (6-mer frequency, TF over GST control) with ERF; 1.15 fold enrichment (6-mer frequency, TF over GST control) with ETV3L; 1.12 fold enrichment (6-mer frequency, TF over GST control) with ETS2; 1 fold enrichment (6-mer frequency, TF over GST control) with SPDEF; 1.23 fold enrichment (6-mer frequency, TF over GST control) with ETV7; 1.14 fold enrichment (6-mer frequency, TF over GST control) in the test with ELF5. For the same sequence, the binding signal with ETV3 is 1.21 fold enrichment (6-mer frequency, TF over GST control); with ETV6, 1.18 fold enrichment (6-mer frequency, TF over GST control).
Regarding CTAAAT, the binding signal with ERF is 1.35 fold enrichment (6-mer frequency, TF over GST control); in the test with ETV3L, 1.43 fold enrichment (6-mer frequency, TF over GST control); with ETS2, 1.38 fold enrichment (6-mer frequency, TF over GST control); with SPDEF, 1.31 fold enrichment (6-mer frequency, TF over GST control); with ETV7 it was 1.34 fold enrichment (6-mer frequency, TF over GST control); with ELF5 it was 1.25 fold enrichment (6-mer frequency, TF over GST control). The binding signal was 1.4 fold enrichment (6-mer frequency, TF over GST control) with ETV3 and 1.3 fold enrichment (6-mer frequency, TF over GST control) with ETV6.
As to TCTGGT, the binding signal in the test with ERF is 1.34 fold enrichment (6-mer frequency, TF over GST control); with ETV3L it was 1.26 fold enrichment (6-mer frequency, TF over GST control); with ETS2, 1.16 fold enrichment (6-mer frequency, TF over GST control); in the test with SPDEF it was 1.28 fold enrichment (6-mer frequency, TF over GST control); with ETV7 it was 1.35 fold enrichment (6-mer frequency, TF over GST control); in the test with ELF5, 1.26 fold enrichment (6-mer frequency, TF over GST control). Also, the binding signal with ETV3 was 1.29 fold enrichment (6-mer frequency, TF over GST control); with ETV6, 1.17 fold enrichment (6-mer frequency, TF over GST control).
Regarding TCGACG, the binding signal with ERF was 1.02 fold enrichment (6-mer frequency, TF over GST control); in the test with ETV3L, 1 fold enrichment (6-mer frequency, TF over GST control); with ETS2, 1.07 fold enrichment (6-mer frequency, TF over GST control); in the test with SPDEF, 1.05 fold enrichment (6-mer frequency, TF over GST control); in the test with ETV7 it was 1.05 fold enrichment (6-mer frequency, TF over GST control); in the test with ELF5, 1.01 fold enrichment (6-mer frequency, TF over GST control). For the same sequence, in the test with ETV6, the binding signal is 1.07 fold enrichment (6-mer frequency, TF over GST control).

The values are drawn from PMC7862700, “An all-to-all approach to the identification of sequence-specific readers for epigenetic DNA modifications on cytosine”.
